High-throughput results (PubChem BioAssay)
Shown are actives, neighbours in structure and some others; about 28% of the full set was active somewhere.
CYP2C19 inh – blockers of cytochrome P450 2C19 activity – biochemical, luminescence, ADME assay, primary screen; P33261; CYP2C19 Supersomes, luciferin-H EGE luminescence, 30 min; inhibition, % at 5 µM; actives 21% (n = 96,000); AID 778, 2007;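 active = CYP2C19 inhibition above a set limit at 5 µM in the primary screen, cut at about 50% in these data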;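 also: plate controls were negative control wells for no effect and 2.5 mM tranylcypromine positive control for full effect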
CYP2C9 act – human CYP2C9 activators, primary screen, biochemical, luminescence. Cytochrome P450 2C9 (Homo sapiens), P11712. recombinant CYP2C9, luciferin-H conversion; active compounds read high; factor 1 = untreated enzyme, 0 = blocked. activation factor at 5 µM. actives 1.4% (n = 96,000). AID 1024, 2008;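 active = activation factor of 2 or more for CYP2C9 at a 5 µM dose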;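 also: 0 = sulfaphenazole-blocked wells and 1 = vehicle-only wells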
Target sequence (P11712 whole entry, looked up): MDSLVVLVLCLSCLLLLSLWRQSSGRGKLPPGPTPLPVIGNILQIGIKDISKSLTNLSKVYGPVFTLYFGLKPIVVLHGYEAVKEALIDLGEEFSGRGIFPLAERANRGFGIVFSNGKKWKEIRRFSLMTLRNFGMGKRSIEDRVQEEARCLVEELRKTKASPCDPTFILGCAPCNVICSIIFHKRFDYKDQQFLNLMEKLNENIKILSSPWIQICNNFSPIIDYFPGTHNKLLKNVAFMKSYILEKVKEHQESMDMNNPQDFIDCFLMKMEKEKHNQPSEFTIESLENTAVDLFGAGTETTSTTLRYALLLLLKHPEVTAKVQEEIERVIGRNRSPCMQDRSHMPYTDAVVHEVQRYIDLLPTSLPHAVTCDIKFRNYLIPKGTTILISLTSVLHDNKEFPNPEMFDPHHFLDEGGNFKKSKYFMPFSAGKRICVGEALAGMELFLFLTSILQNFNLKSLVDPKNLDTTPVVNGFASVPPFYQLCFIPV
CYP2C19 activ – human CYP2C19 activators, primary screen, biochemical, luminescence | Cytochrome P450 2C19 (Homo sapiens), P33261 | recombinant CYP2C19, luciferin-H EGE luminescence; active compounds read high; 0 = fully inhibited enzyme, 1 = untreated enzyme | activation factor at 5 µM | 96,000 tested, under 10 active | AID 1025, 2008;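 active = activation factor of at least 2 at 5 µM in the primary screen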;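 also: 0 = wells with 2.5 mM tranylcypromine and 1 = vehicle-only wells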
PLK1 PBD inh – Plk1 polo box domain binding inhibitors, primary screen, biochemical, fluorescence polarization; Plk1 PBD phosphopeptide binding; AID 693, 2007; actives 0.13% (n = 97,000); inhibition, %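 (tested at about 20 µM)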; in the data active = inhibition above about 34%, passing the limit was not always enough
CYP2C9 inhib – blockers of cytochrome P450 2C9 activity – biochemical, luminescence, ADME assay, primary screen; inhibition, % at 5 µM; actives 20% (n = 96,000); CYP2C9 Supersomes, luciferin-H conversion;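 active = blocking of liver enzyme CYP2C9 beyond about 50% at 5 µM, limit read from the data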
PLK1 kinase inh – human PLK1 kinase inhibitors, primary screen, biochemical, TR-FRET; actives 0.53% (n = 97,000); Serine/threonine-protein kinase PLK1 (Homo sapiens), P53350; inhibition, % at 10 µM; AID 619, 2007; recombinant PLK1 kinase, TR-FRET peptide phosphorylation;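 active = inhibition of 50% or more in the single-concentration screen; inactive = inhibition below 50%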;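 also: 0% = DMSO max control and 100% = H-89 dihydrochloride min control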
* marks the source's active call; other numbers are inactive results; . = not tested or not shown.

SMILES	CYP2C19 inh	CYP2C9 act	CYP2C19 activ	PLK1 PBD inh	CYP2C9 inhib	PLK1 kinase inh
O=C(CNCC1CCCO1)Nc1ccccc1N1CCOCC1 (configuration not stated)	-4.1	0.9	1	-15.3	13.9	-8.0
O=C(NCCCN1CCCC1=O)c1ccc(OCc2ccccc2)cc1	18.4	0.5	0.8	-27.1	46.8	-9.7
CCn1c(NCc2cccc(OC)c2OC)nc2ccccc21	.	.	.	5.9	.	-8.3
CCc1c(C)nc2ncnn2c1Nc1ccc(C)c(C)c1	.	.	.	-27.0	.	-15.0
Cc1ccc2cc(CCNC(=O)c3ccc(Br)o3)c(=O)[nH]c2c1	53.6*	0.6	0.5	1.6	36.8	-6.1
O=C(CCC(=O)N(c1cccc(F)c1)C(C(=O)NC1CCCC1)c1ccncc1)Nc1cccnc1 (configuration not stated)	.	.	.	-7.1	.	-8.3
COc1ccc(S(=O)(=O)N2CCN(c3ccc4nnc(-c5ccccc5)n4n3)CC2)cc1	76.0*	0.1	0.2	13.6	87.2*	-18.5
CC1(C)NC(=O)N(CCOCCOc2cccc(Oc3ccccc3)c2)C1=O	95.7*	0.2	0	3.4	84.1*	-7.7
O=C(CN1CCCCCC1)Nc1ccc(Br)cc1	93.2*	0.9	0.1	-13.1	8.7	-1.1
CC(=O)Nc1ccc(S(=O)(=O)N(Cc2ccco2)CC2CCCO2)cc1 (configuration not stated)	72.6*	0.6	0.3	.	41.8	.
Cc1ccc(C)c(S(=O)(=O)NCCOc2nc(NC(C)C)nc(NC(C)C)n2)c1	77.7*	0.4	0.2	-17.4	58.7*	0.3
Cc1ccc(NC(=O)CC(O)(C(F)(F)F)C(F)(F)F)cc1	58.9*	0.8	0.4	-17.6	19.8	-10.3
COc1ccc(NC(=O)CCn2cccc2)cc1	51.3*	1	0.5	-13.6	3.0	-5.7
O=C(NCc1ccc2c(c1)OCO2)c1cc2n(n1)C(C(F)(F)F)CC(c1ccc3c(c1)OCO3)N2 (configuration not stated)	-17.1	1.1	1.2	.	-7.7	.
COc1cc2c(cc1OC)C(CC#N)=NC(C)(C)C2	29.3	0.8	0.7	-26.1	24.8	5.4
CN(C=O)CP(=O)(O)CN1CCCCC1	-18.6	1.2	1.2	15.6	-20.2	-7.4
CCN(c1cccc(C)c1)S(=O)(=O)c1c(C)[nH]c(=O)[nH]c1=O	-3.7	1.3	1	9.6	-29.4	-20.6
CCC(C)NS(=O)(=O)c1ccc(OCC(=O)Nc2ccc3c(c2)OCCO3)cc1 (configuration not stated)	40.3	0.4	0.6	12.3	60.0*	-11.5
CC(C)c1nc(=S)c2ccccc2[nH]1	62.7*	0.5	0.4	-18.9	52.7*	-12.4
CC(C(=O)Oc1ccc2c(c1)OCO2)N1C(=O)c2ccccc2C1=O (configuration not stated)	61.7*	0.6	0.4	.	42.0	.
COc1ccc(CCNC(=O)c2nnn(-c3cc(C)cc(C)c3)c2N)cc1OC	15.5	1.8	0.8	-18.7	-78.7	3.3
Cc1ccc2c(c1)C(c1ccncc1)=NNC(c1ccc(C(C)C)cc1)=N2	38.5	0.9	0.6	19.9	8.8	19.4
Cc1ccc(NC(=O)c2ccccc2N(C)S(C)(=O)=O)cc1C	50.3*	1	0.5	-11.5	-4.7	-3.8
COc1cc(C=O)c(Br)cc1OCc1ccc(C)cc1	40.1	0.9	0.6	6.1	14.7	-13.2
COc1cc(C(=O)NCc2ccc3c(c2)OCO3)ccc1OCc1c(C)noc1C	4.6	0.6	1	-5.7	37.9	0.4
SMILES	CYP2C19 inh	CYP2C9 act	CYP2C19 activ	PLK1 PBD inh	CYP2C9 inhib	PLK1 kinase inh
CCC(=O)N1CCc2cc(Br)cc(S(=O)(=O)NCCN3CCCCC3C)c21 (configuration not stated)	2.9	1.2	1	.	-24.6	.
Cn1nnnc1SCC(=O)c1cccs1	9.0	1	0.9	1.4	4.0	-5.1
Cc1ccc2nc(NC3=NCN(Cc4ccc5c(c4)OCO5)CN3)nc(C)c2c1	.	.	.	5.8	.	22.6
CCNS(=O)(=O)c1ccc(NC(=O)c2cccnc2)cc1	-1.2	0.2	1	.	78.2*	.
Cn1c(-c2ccc(-c3ccccc3)cc2)c[nH]c1=S	88.7*	0.4	0.1	-5.2	64.0*	-3.0
CCc1cc2c(=O)c(-n3cnc4ccccc43)coc2cc1O	34.1	1.1	0.7	-26.0	-15.0	-10.7
O=C(Nc1cccc2cccnc12)c1cccnc1	46.2	2.1*	0.5	-29.8	-112.4	-7.0
Cc1ccc(N2CC(C(=O)Nc3ccc(S(=O)(=O)N4CCOCC4)cc3)CC2=O)cc1 (configuration not stated)	13.3	0.7	0.9	-17.5	27.4	-6.7
O=C(NC1CCCCC1)c1ccc(Cn2cc(Br)cn2)o1	62.2*	0.7	0.4	-0.8	33.9	-4.0
NCCN=C1NS(=O)(=O)c2ccccc21	.	.	.	-7.8	.	-6.4
Cc1ccc(C(=O)Cn2nnc3ccccc32)cc1	34.8	0.8	0.7	-9.3	18.8	-5.2
O=C(CN1C(=O)C2C3C=CC(C3)C2C1=O)NCCC1=CCCCC1 (configuration not stated)	51.3*	0.9	0.5	-1.8	14.9	-10.9
CC1(C)CC(=O)c2c(oc3cc(O)c(O)cc23)C1	2.5	3.2*	1	6.7	-216.3	15.2
COc1ccc(NS(=O)(=O)c2ccc(NC(=S)NC(=O)C(C)C)cc2)cc1	79.1*	0.4	0.2	-25.9	64.5*	-6.9
CCc1ccc(N2CC(C(=O)Nc3cc(C)ccc3F)CC2=O)cc1 (configuration not stated)	86.1*	0.1	0.1	-15.2	90.9*	-4.5
Cc1cccc(-n2nnnc2SCC(=O)c2cc(C)n(Cc3ccco3)c2C)c1	45.7	2.6*	0.5	17.0	-157.9	3.0
Cn1nnnc1SCC(=O)c1ccc(Br)s1	64.6*	0.9	0.4	-10.9	11.1	-10.2
CCOc1ccc2nc(SCC(=O)Nc3ccc4c(c3)OCCO4)[nH]c2c1	60.6*	0.1	0.4	-5.9	90.9*	-10.8
C1CCCN(CCCCN2CCCCCC2)CC1	-3.4	0.9	1	-11.7	7.7	-2.8
